Data on 40 compounds can be found in PubChem BioAssay (EPA / NIEHS).

Activity calls are given as the source filed them. Rule for the calls: active = hit-call score of the fitted dose curve at least 0.9, where 1 is the maximum; inactive = score below 0.9.

The assay in a line: CCTE_Padilla_ZF_Score.Any: CCTE's 144 Hour Post-fertilization zebrafish Assay Score for Any Mortality or Malformation, Padilla Lab (AID 2284416). How it is done: CCTE_Padilla_ZF_Phenotype_Score is a whole embryo, multiplexed assay using zebrafish ova exposed for 144 hours post fertilization on a 96-well plate.CCTE_Padilla_ZF_Score.Any is one of one assay component(s) measured or calculated from the CCTE_Padilla_ZF_Phenotype_Score assay. It is designed to make measurements of zebrafish development as detected with brightfield microscopy of developing zebrafish embryos.Data from the assay component CCTE_Padilla_ZF_Score.Any was analyzed into 1 assay endpoints. This assay endpoint, CCTE_Padilla_ZF_Score.Any, was analyzed in the positive analysis fitting direction relative to DMSO as the negative control and baseline of activity. Using a type of viability reporter, gain-of-signal activity can be used to understand changes in developmentals as they relate to the whole embryo. To generalize the intended target to other relatable targets, this assay endpoint is annotated to the zebrafish development intended target family, where the subfamily is embryonic morphogenesis and mortality.
Zebrafish husbandry: Wild type adult zebrafish (Danio rerio; undefined outbred stock obtained from Aquatic Research Organisms, Hampton, NH, 03842) were housed in an AAALAC-approved animal facility at 28C with a 14:10 h light: dark cycle (lights on at 08:30 h). Adult fish (2-3 females per male; density = 15-20 adults per tank) were kept in one of several 9-liter (L) flow-through colony tanks (Aquaneering Inc., San Diego, CA). All adults in a colony tank were placed in a 2 L (static) breeding tank (Aquatic Habitats, Apopka, FL) one hour prior to light onset. Typically, adults from two to three colony tanks were mated on the same day. Two hours after light onset the adults were returned to the colony tank. All embryos were gathered from each breeder tank, pooled, and placed in a 28C water bath for 2 h, followed by two washes with 0.06% bleach (v/v) in 10% Hanks' Balanced Salt Solution (13.7 mM NaCl 0.54 mM KCl, 25 uM Na2HPO4, 130 uM CaCl2 100 um MgSO4 and 420 um NaHCO3,), hereafter referred to as Hanks' solution, for 5 min in order to remove any residual bacteria or fungi. Immediately following washing, the embryos were examined, and healthy embryos were separated from dead or unfertilized eggs and moved into fresh Hanks'. Chemical exposures: Zebrafish embryos were exposed in 96-well plates. Between 6- and 8-hours post fertilization (hpf), healthy embryos (with chorions) were transferred, one embryo per well, into 96 well (0.5 mL) microtiter plates (Cell Culture-Treated, Flat-Bottom Microplate 96 well [Corning Costar, Kennebunk, ME; Cat 09-761-145]) filled with 200 uL of Hanks' solution. A random number generator was used to assign the order in which the rows of embryos were plated in 96 well plates each week. After plating, the embryos were dosed with 0.8 uL of the chemical dosing solution then immediately sealed with AlumaSeal II (Excel Scientific Inc, Victorville, CA) to prevent volatilization of the chemicals, and then placed in a leakproof secondary container. These containers were placed in an incubator maintained on a 14:10 h light: dark cycle at 26C for rearing. On 5 dpf, live larvae were gently moved out of the plate with test chemicals and into a new 96 well mesh plate (Millipore Corp., Bedford, MA) with just the Hanks' solution. Once within the mesh well plate, the animals were rinsed with 400 uL of fresh Hanks' three times, and then the plates were covered with a non-adhesive material (Microseal A, BioRad, Hercules, CA), plate lid added, and then plate sides wrapped in Parafilm (PM992, Bermis Company, Neenah, WI), and returned to the incubator. […]
With `COC(F)(C(F)F)C(F)(F)F` (stereo not given), the compound was classed as inactive. For `NS(=O)(=O)C(F)(F)C(F)(F)C(F)(F)C(F)(F)C(F)(F)C(F)(F)F`, the half-maximal activity concentration (AC50) is 1.81 µM (active). For `O=C(O)C(F)(F)C(F)(F)C(F)(F)OC(F)(C(F)(F)F)C(F)(F)F`, the call was inactive.

Turning to `CN(C(=O)C(F)(F)C(F)(F)C(F)(F)F)[Si](C)(C)C`, the result was inactive. Same read-out and setting: then `C=CC(=O)OCC(F)(F)C(F)(F)C(F)(F)C(F)(F)C(F)(F)C(F)(F)C(F)(F)C(F)F`, with “inactive”; and `O=C(F)C1(F)C(F)(F)C(F)(F)C(F)(F)C(F)(F)C1(F)F`, with “inactive”. Regarding `O=S(=O)(OCC(F)(F)F)C(F)(F)C(F)(F)C(F)(F)C(F)(F)F`, the AC50 is 33.3 µM (active). On the same count and under the same terms, the same measure for `NCC(F)(F)C(F)(F)C(F)(F)C(F)(F)C(F)(F)C(F)(F)C(F)(F)C(F)(F)F`: 32.9 µM (active); for `NCC(F)(F)C(F)(F)C(F)(F)C(F)(F)C(F)(F)C(F)(F)F`: 75.3 µM (active); for `OCCCCC(F)(F)C(F)(F)C(F)(F)C(F)(F)F`: 29 µM (active). In the case of `CO[Si](C)(CCC(F)(F)C(F)(F)C(F)(F)C(F)(F)C(F)(F)C(F)(F)F)OC`, the compound was called inactive. The same measure, in the same setting: then `OCCCC(F)(F)C(F)(F)C(F)(F)C(F)(F)C(F)(F)C(F)(F)C(F)(F)C(F)(F)F`, with “inactive”. For the compound `C=C(C)C(=O)OCC(F)(F)C(F)(F)C(F)(F)C(F)F`, the AC50 was 30 µM (active). Take `O=S(=O)(O)CCC(F)(F)C(F)(F)C(F)(F)C(F)(F)F`: the compound was called inactive. As to `OCC(O)CC(F)(F)C(F)(F)C(F)(F)C(F)(F)C(F)(F)C(F)(F)C(F)(F)C(F)(F)F` (stereo not given), the concentration at half-maximal activity (AC50) was 9.82 µM (active).

`CCN(CCO)S(=O)(=O)C(F)(F)C(F)(F)C(F)(F)C(F)(F)C(F)(F)C(F)(F)C(F)(F)C(F)(F)F`: the result was inactive. The same measure, in the same setting: the same measure for `C[Si](Cl)(Cl)CCC(F)(F)C(F)(F)C(F)(F)C(F)(F)C(F)(F)C(F)(F)F`: “inactive”.

On to `O=C(O)CCC(F)(F)C(F)(F)C(F)(F)C(F)(F)C(F)(F)C(F)(F)C(F)(F)F`, for which the result was inactive. Consider `O=C(Cl)C(F)(F)C(F)(F)C(F)(F)C(F)(F)C(F)(F)C(F)(F)C(F)(F)F`, for which the AC50 was 86.8 µM (active). As to `O=C(O)CCC(F)(F)C(F)(F)C(F)(F)F`, the half-maximal activity concentration (AC50) is 77.1 µM (active). Regarding `C=CC(=O)OCCC(F)(F)C(F)(F)C(F)(F)C(F)(F)F`, the half-maximal activity concentration (AC50) is 30 µM (active). As for `NC(O)(C(F)(F)F)C(F)(F)F`, the compound was called inactive. Turning to `CCOC(=O)CC(=O)C(F)(F)C(F)(F)F`, the call was inactive. For `O=C(O)C(F)(F)C(F)(F)C(F)(F)OC(F)(F)F`, the result was inactive.

Regarding `OCC(F)(F)C(F)(F)C(F)(F)C(F)(F)C(F)(F)C(F)(F)CO`, the AC50 is 62.4 µM (active). On to `NC(=O)C(F)(F)C(F)(F)C(F)(F)C(F)(F)C(F)(F)C(F)(F)C(F)(F)F`, for which the compound was classed as inactive.

As to `OCC(F)(F)C(F)(F)C(F)(F)C(F)(F)C(F)(F)C(F)(F)C(F)(F)C(F)(F)CO`, the AC50 was 5.84 µM (active). Regarding `OCC(O)CC(F)(F)C(F)(F)C(F)(F)C(F)(F)F` (stereo not given), the compound was called inactive. Consider `O=C(O)C(F)(F)OC(F)(F)C(F)(F)OC(F)(F)C(F)(F)OC(F)(F)F`, for which the outcome was inactive. On to `FC(F)(F)C(F)(F)C(F)(F)C(F)(F)C(F)(F)C(F)(F)C(F)(F)CCI`, for which the compound was classed as inactive. On to `O=C(Cl)C(F)(F)C(F)(F)C(F)(F)C(F)(F)C(F)(F)C(F)(F)F`, for which the AC50 was 76.8 µM (active). For the compound `O=S(=O)(O)CCC(F)(F)C(F)(F)C(F)(F)C(F)(F)C(F)(F)C(F)(F)C(F)(F)C(F)(F)F`, the result was inactive. As for `FC(F)(F)C(F)(F)C(F)(F)CC1CO1` (stereo not given), the compound was classed as inactive. Turning to `OC(O)C(F)(F)C(F)(F)F`, the result was inactive. Consider `O=S(=O)(Cl)C(F)(F)C(F)(F)C(F)(F)C(F)(F)C(F)(F)C(F)(F)C(F)(F)C(F)(F)F`, for which the half-maximal activity concentration (AC50) was 12.1 µM (active). As for `NC(=O)C(F)(F)C(F)(F)C(F)(F)C(F)F`, the result was inactive. Regarding `C=CC(=O)OCC(F)(F)C(F)(F)C(F)(F)COC(=O)C=C`, the half-maximal activity concentration (AC50) is 8.95 µM (active).

As for `CNS(=O)(=O)C(F)(F)C(F)(F)C(F)(F)C(F)(F)C(F)(F)C(F)(F)C(F)(F)C(F)(F)F`, the concentration at half-maximal activity (AC50) is 0.778 µM (active). In the case of `OCC(F)(F)C(F)(F)C(F)(F)CO`, the outcome was inactive. In the case of `NC(=O)C(F)(F)C(F)(F)C(F)(F)C(F)(F)C(N)=O`, the result was inactive.

As usually defined, the AC50 is the concentration at which the activity in the assay is half-maximal.
